The values below come from PubChem BioAssay (NCI).

Some test systems named below: SK-MEL-2 melanoma; SN12C renal; UO-31 renal; TK-10 renal; ACHN renal; CAKI-1 renal; A498 renal; CCRF-CEM leukemia; MOLT-4 leukemia.
Common to all, as to experiment: NCI-60 one-dose screen, 48 h (100 = growth as untreated, 0 = no growth, -100 = all killed)
What all share (details): 10 µM unless noted

The panel holds about 83,000 compounds, 20% with a hit somewhere; the sample as a whole holds those more often.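 Values shown are percent growth following 48 h exposure of cells in 96-well plates to a single concentration of compound; below 10 was considered active.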 Unmarked numbers belong to inactive results. Activity calls are given as the source filed them.

Take `Cc1nc2ccc(Cl)cc2n1C`: the growth was 101% with SK-MEL-2 melanoma; 101% in the assay with SN12C renal; 102% in the assay on UO-31 renal; 97.2% with TK-10 renal; 102% with ACHN renal; 101% with CAKI-1 renal. The figures for the growth in the assay with A498 renal, in the assay with CCRF-CEM leukemia and with MOLT-4 leukemia were 95.5%, 94.6% and 97.7%, respectively.

In the case of `COc1ncc(F)c(OC)n1`, the growth is 109% with SK-MEL-2 melanoma; 100% in the assay with SN12C renal; 86.9% with UO-31 renal; 108% in the assay on TK-10 renal; 100% with ACHN renal; 94.5% with CAKI-1 renal. For the same molecule, the growth with A498 renal was 110%; in the assay with CCRF-CEM leukemia it was 100%; in the assay with MOLT-4 leukemia it was 94.7%.

For the molecule `CCOC(=O)C(CC(c1ccccc1)N1CCCCC1)[N+](=O)[O-]` (stereo not given), the growth with SK-MEL-2 melanoma is 88.5%; in the assay with SN12C renal it was 76.9%; with UO-31 renal it was 46.2%; in the assay with TK-10 renal, 112%; in the assay with ACHN renal, 72.6%; in the assay on CAKI-1 renal, 103%. In addition, the values for the growth in the assay on A498 renal, in the assay with CCRF-CEM leukemia and in the assay with MOLT-4 leukemia were 88.4%, 49.5% and 63.7%, respectively.

Turning to `Nc1nc(N)c(N=Nc2c(Br)cc(S(N)(=O)=O)cc2Br)c(N)n1`, the growth in the assay on SK-MEL-2 melanoma was 94.9%; in the assay on SN12C renal it was 103%; with UO-31 renal it was 98%; in the assay with TK-10 renal, 122%; with ACHN renal it was 114%; in the assay with CAKI-1 renal, 99%. Further, the growth in the assay on A498 renal was 96.4%; with CCRF-CEM leukemia it was 88.3%; with MOLT-4 leukemia, 95.2%.

Regarding `Cc1nc2cc(Nc3nc(NCCN)nc(Nc4ccc(F)cc4)n3)ccc2n1Cc1ccccc1`, the growth is 90.5% with SK-MEL-2 melanoma; 85.1% in the assay with SN12C renal; 89.3% in the assay on UO-31 renal; 101% in the assay with TK-10 renal; 96.8% in the assay on ACHN renal; 94.2% in the assay with CAKI-1 renal. The growth with A498 renal was 67.4%; in the assay with CCRF-CEM leukemia it was -13.7% (active); in the assay with MOLT-4 leukemia it was -14.4% (active).

Turning to `CSc1ccc(OC(C)=O)cc1C`, the growth was 92.7% with SK-MEL-2 melanoma; 104% in the assay on SN12C renal; 77.2% with UO-31 renal; 91.1% in the assay with TK-10 renal; 98% in the assay with ACHN renal; 96.4% in the assay with CAKI-1 renal. The growth in the assay on A498 renal was 86.3%; with CCRF-CEM leukemia, 88.5%; in the assay with MOLT-4 leukemia, 89.6%.

As to `O=C(NCc1ccco1)C1CCN(S(=O)(=O)c2ccc(Cl)cc2)CC1`, the growth in the assay with SK-MEL-2 melanoma was 82.6%; in the assay on SN12C renal, 78.3%; in the assay with UO-31 renal it was 57.5%; in the assay on TK-10 renal, 104%; in the assay with ACHN renal, 83.5%; with CAKI-1 renal it was 70.4%. Also, the growth is 59% in the assay with A498 renal, -22.6% (active) in the assay with CCRF-CEM leukemia and 47.2% in the assay with MOLT-4 leukemia.

For the molecule `COc1ccc(OC)c2ncccc12`, the growth in the assay on SK-MEL-2 melanoma is 87.5%; in the assay with SN12C renal it was 101%; in the assay on UO-31 renal, 64.4%; in the assay with TK-10 renal it was 108%; with ACHN renal it was 94.7%; with CAKI-1 renal, 95.7%. Moreover, the growth is 101% in the assay on A498 renal, 92.4% with CCRF-CEM leukemia and 93.1% in the assay on MOLT-4 leukemia.

As for `Cc1nc2cc(Nc3nc(Nc4ccc(F)cc4)nc(-c4ccc(Cl)cc4)n3)ccc2n1Cc1ccccc1`, the growth in the assay on SK-MEL-2 melanoma is 83.6%; in the assay on SN12C renal, 77.1%; in the assay on UO-31 renal, 44.5%; with TK-10 renal it was 112%; in the assay with ACHN renal, 71.6%; in the assay with CAKI-1 renal, 90.4%. The results for the growth in the assay with A498 renal, with CCRF-CEM leukemia and in the assay on MOLT-4 leukemia were 70.3%, 3.88% (active) and 0.841% (active), respectively.

As to `O=C(Nc1ccc(F)cc1)c1ccc(C(=O)Nc2ccc(F)cc2)cc1`, the growth is 105% in the assay on SK-MEL-2 melanoma; 102% in the assay with SN12C renal; 87.8% in the assay on UO-31 renal; 108% in the assay on TK-10 renal; 99.8% in the assay on ACHN renal; 94.2% with CAKI-1 renal. For the same molecule, the growth with A498 renal was 90.4%; with CCRF-CEM leukemia, 102%; in the assay on MOLT-4 leukemia it was 94.4%.

For the molecule `O=C1c2ccccc2-c2nnc(-c3ccc(Br)cc3)cc21`, the growth in the assay on SK-MEL-2 melanoma is -0.262% (active); with SN12C renal it was 27.9%; in the assay on UO-31 renal, 46.9%; in the assay with TK-10 renal, 119%; in the assay on ACHN renal, 34.8%; in the assay with CAKI-1 renal, 60.3%. Moreover, the growth in the assay on A498 renal is 97%; with CCRF-CEM leukemia, 20.7%; in the assay with MOLT-4 leukemia it was 4.61% (active).

With `COc1cc(C2CC(=O)Nc3c2ccc2ccccc32)cc(Br)c1OC` (stereo not given), the growth is 8.51% (active) with SK-MEL-2 melanoma; 50.2% in the assay on SN12C renal; 27.2% with UO-31 renal; 34.4% in the assay on TK-10 renal; 45.9% in the assay on ACHN renal; 27.1% in the assay on CAKI-1 renal. For the same molecule, the figures for the growth with A498 renal, with CCRF-CEM leukemia and with MOLT-4 leukemia were 7.93% (active), -25.7% (active) and 10.6%, respectively.

Turning to `Cc1oc2c(c1C(=O)N1CC[C@@H](N)C1)C(=O)c1c(c(O)c3ccccc3c1O)C2=O`, the growth in the assay with SK-MEL-2 melanoma was 77.4%; in the assay with SN12C renal it was 22%; with UO-31 renal it was 4.23% (active); in the assay on TK-10 renal, 57%; with ACHN renal it was 14.8%; in the assay on CAKI-1 renal, 28.1%. Besides, the growth in the assay with A498 renal is 61.5%; in the assay on CCRF-CEM leukemia, -3.65% (active); with MOLT-4 leukemia, 0.576% (active).

On to `CCCCCCCCCCCCCCNc1nc(CO)ncc1-c1ccc(C(F)(F)F)cc1`, for which the growth is 94.6% in the assay on SK-MEL-2 melanoma; 102% in the assay with SN12C renal; 79.1% in the assay on UO-31 renal; 98.9% in the assay on TK-10 renal; 102% in the assay on ACHN renal; 93.8% with CAKI-1 renal. The growth is 86.4% with A498 renal, 93.6% in the assay on CCRF-CEM leukemia and 99.6% with MOLT-4 leukemia.

Turning to `O/N=C/c1cccs1`, the growth with SK-MEL-2 melanoma is 116%; with SN12C renal, 106%; in the assay on UO-31 renal, 89.1%; in the assay with TK-10 renal it was 118%; with ACHN renal it was 97%; in the assay on CAKI-1 renal, 91.7%. For the same molecule, the growth with A498 renal is 102%; in the assay on CCRF-CEM leukemia, 101%; with MOLT-4 leukemia, 85.5%.
